Binding signal data for 39 sequences are collected here from PMC10812921, “Transcriptional Coactivator BOB1 (OBF1, OCA-B) Modulates the Specificity of DNA Recognition by the POU-Domain Factors OCT1 and OCT2 in a Monomeric Configuration”.

One assay deals with POU1 (OCT1 POU domain) (human, UniProt P14859 260-458). In words: EMSA-SELEX-seq; no BOB1; 20 mM Tris-HCl pH 7.6, 140 mM NaCl, 10% glycerol, 0.5 mM EDTA, 0.05% Triton X-100, 0.1 mg/mL BSA, 0.1 mg/mL poly(dI-dC), 5 mM DTT, room temperature, 20 min; high values mean tight binding. As to conditions: protein: recombinant; dsDNA, one strand shown. The essentials: (§1)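 Tagged POU-domain proteins were produced in E. coli BL21, purified under denaturing conditions and renatured before use. They were mixed at 30 ng with 300 ng of a PCR-amplified double-stranded random 35-nt library, with or without 28 ng coactivator protein, in 20 μL Tris–HCl pH 7.6 binding buffer, incubating 20 min at RT. Complexes cut from native 6% PAGE were eluted and PCR-amplified over four rounds, then sequenced by Illumina, with binding preference taken as the percentage of sequenced 8-mers matching a motif pattern.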
Sequence of POU1 (OCT1 POU domain) (P14859 260-458): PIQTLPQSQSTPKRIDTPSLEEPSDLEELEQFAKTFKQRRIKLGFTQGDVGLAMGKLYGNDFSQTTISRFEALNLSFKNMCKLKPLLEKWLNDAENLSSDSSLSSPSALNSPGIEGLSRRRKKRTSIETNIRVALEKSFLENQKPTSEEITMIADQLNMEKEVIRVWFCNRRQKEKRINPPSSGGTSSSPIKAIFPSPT
For the sequence AGTGAAAC, the binding signal was 0.0282 % of ANNNNAAN 8-mers.
Still for that read-out and setting: under ACACCAAT stands 0.0187 % of ANNNNAAN 8-mers; under AGCGAAAC, 0.0183 % of ANNNNAAN 8-mers.
Same read-out and setting: under AGGCTAAA stands 0.0381 % of ANNNNAAN 8-mers; under ATGTCAAT, 0.0828 % of ANNNNAAN 8-mers; under AGGAGAAT, 0.0789 % of ANNNNAAN 8-mers.
Same read-out and setting: under AGCAAAAT stands 0.102 % of ANNNNAAN 8-mers; under ACGACAAC, 0.0126 % of ANNNNAAN 8-mers; under ATTCCAAT, 0.0767 % of ANNNNAAN 8-mers.
As for ACATCAAT, the binding signal was 0.0435 % of ANNNNAAN 8-mers.
Same read-out and setting: under AAGTAAAT stands 0.19 % of ANNNNAAN 8-mers.
For AAGCAAAA, the binding signal is 0.142 % of ANNNNAAN 8-mers.
The same measure, in the same setting: the same measure for ATATTAAG: 0.196 % of ANNNNAAN 8-mers; for AACGAAAG: 0.0313 % of ANNNNAAN 8-mers.
Same read-out and setting: the same measure for AGTGAAAT: 0.138 % of ANNNNAAN 8-mers; for ATCTGAAC: 0.0275 % of ANNNNAAN 8-mers.
As for ATGGCAAC, the binding signal was 0.0263 % of ANNNNAAN 8-mers.
Same read-out and setting: under ATGCGAAC stands 0.04 % of ANNNNAAN 8-mers.
Take AAATCAAG: the binding signal is 0.098 % of ANNNNAAN 8-mers.
The same measure, in the same setting: under AAGATAAA stands 0.0622 % of ANNNNAAN 8-mers; under AATCTAAT, 0.116 % of ANNNNAAN 8-mers; under ACCAGAAC, 0.013 % of ANNNNAAN 8-mers.
On the same count and under the same terms, the same measure for AGTTTAAT: 0.129 % of ANNNNAAN 8-mers; for AAACTAAT: 0.104 % of ANNNNAAN 8-mers.
The same measure, in the same setting: the same measure for ATTCTAAA: 0.0946 % of ANNNNAAN 8-mers; for ATGTGAAC: 0.0374 % of ANNNNAAN 8-mers.
As to AAGTTAAT, the binding signal is 0.165 % of ANNNNAAN 8-mers.
Take AGCGAAAA: the binding signal was 0.0389 % of ANNNNAAN 8-mers.
On the same count and under the same terms, the same measure for AAGTCAAA: 0.141 % of ANNNNAAN 8-mers; for AGACGAAA: 0.0309 % of ANNNNAAN 8-mers; for AGTTCAAG: 0.0297 % of ANNNNAAN 8-mers.
Regarding AAATGAAA, the binding signal was 0.15 % of ANNNNAAN 8-mers.
On the same count and under the same terms, under AATATAAG stands 0.101 % of ANNNNAAN 8-mers; under AACCAAAC, 0.0248 % of ANNNNAAN 8-mers.
For the sequence ACATAAAG, the binding signal is 0.0934 % of ANNNNAAN 8-mers.
Same read-out and setting: the same measure for AGGCGAAA: 0.0389 % of ANNNNAAN 8-mers.
The same measure, in the same setting: under ACCAGAAG stands 0.0137 % of ANNNNAAN 8-mers; under ACAATAAA, 0.0481 % of ANNNNAAN 8-mers; under ATACTAAT, 0.17 % of ANNNNAAN 8-mers.

The target of a further assay is T1, POU2 (OCT2 POU domain) (human, UniProt P09086 175-386).
T1 sequence: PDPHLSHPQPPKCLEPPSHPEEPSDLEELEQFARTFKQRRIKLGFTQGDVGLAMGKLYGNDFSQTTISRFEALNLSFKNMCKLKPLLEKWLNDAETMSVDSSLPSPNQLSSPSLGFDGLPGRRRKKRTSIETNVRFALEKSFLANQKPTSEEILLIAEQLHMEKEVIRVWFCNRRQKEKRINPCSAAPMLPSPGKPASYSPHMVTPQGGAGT
The description is as above. As to conditions: protein: recombinant; dsDNA, one strand shown. In short, it runs like this:
as §1
AGTGAAAC: the binding signal was 0.0178 % of ANNNNAAN 8-mers.
Same read-out and setting: the same measure for ACACCAAT: 0.0173 % of ANNNNAAN 8-mers.
Same read-out and setting: under AGCGAAAC stands 0.023 % of ANNNNAAN 8-mers; under AGGCTAAA, 0.0414 % of ANNNNAAN 8-mers.
Still for that read-out and setting: the same measure for ATGTCAAT: 0.0869 % of ANNNNAAN 8-mers; for AGGAGAAT: 0.0771 % of ANNNNAAN 8-mers.
For the sequence AGCAAAAT, the binding signal was 0.0702 % of ANNNNAAN 8-mers.
The same measure, in the same setting: under ACGACAAC stands 0.0132 % of ANNNNAAN 8-mers; under ATTCCAAT, 0.11 % of ANNNNAAN 8-mers; under ACATCAAT, 0.057 % of ANNNNAAN 8-mers.
Take AAGTAAAT: the binding signal was 0.146 % of ANNNNAAN 8-mers.
On the same count and under the same terms, the same measure for AAGCAAAA: 0.0898 % of ANNNNAAN 8-mers; for ATATTAAG: 0.214 % of ANNNNAAN 8-mers; for AACGAAAG: 0.0328 % of ANNNNAAN 8-mers.
On the same count and under the same terms, under AGTGAAAT stands 0.124 % of ANNNNAAN 8-mers; under ATCTGAAC, 0.0265 % of ANNNNAAN 8-mers; under ATGGCAAC, 0.0219 % of ANNNNAAN 8-mers.
Same read-out and setting: the same measure for ATGCGAAC: 0.0357 % of ANNNNAAN 8-mers; for AAATCAAG: 0.0926 % of ANNNNAAN 8-mers.
On to AAGATAAA, for which the binding signal was 0.0662 % of ANNNNAAN 8-mers.
AATCTAAT: the binding signal was 0.143 % of ANNNNAAN 8-mers.
Same read-out and setting: under ACCAGAAC stands 0.0127 % of ANNNNAAN 8-mers.
Still for that read-out and setting: under AGTTTAAT stands 0.156 % of ANNNNAAN 8-mers; under AAACTAAT, 0.129 % of ANNNNAAN 8-mers.
ATTCTAAA: the binding signal is 0.123 % of ANNNNAAN 8-mers.
Same read-out and setting: under ATGTGAAC stands 0.0386 % of ANNNNAAN 8-mers.
The same measure, in the same setting: the same measure for AAGTTAAT: 0.178 % of ANNNNAAN 8-mers.
The same measure, in the same setting: under AGCGAAAA stands 0.0386 % of ANNNNAAN 8-mers.
On to AAGTCAAA, for which the binding signal is 0.113 % of ANNNNAAN 8-mers.
Same read-out and setting: the same measure for AGACGAAA: 0.0472 % of ANNNNAAN 8-mers; for AGTTCAAG: 0.0276 % of ANNNNAAN 8-mers; for AAATGAAA: 0.133 % of ANNNNAAN 8-mers.
On the same count and under the same terms, under AATATAAG stands 0.123 % of ANNNNAAN 8-mers; under AACCAAAC, 0.0236 % of ANNNNAAN 8-mers.
In the case of ACATAAAG, the binding signal is 0.108 % of ANNNNAAN 8-mers.
On the same count and under the same terms, the same measure for AGGCGAAA: 0.0357 % of ANNNNAAN 8-mers; for ACCAGAAG: 0.0167 % of ANNNNAAN 8-mers.
Still for that read-out and setting: under ACAATAAA stands 0.0495 % of ANNNNAAN 8-mers.
For the sequence ATACTAAT, the binding signal is 0.182 % of ANNNNAAN 8-mers.
